Where “and” joins values, the source holds several entries; their conditions need not be identical. Identical values can stand only once. Hit rate of the full screen: of about 16,000 compounds, about 5,800 (36%) were called active. Roughly 23% stayed inconclusive and do not appear here. This is one part of the list. Values without a mark were called inactive. Calls come from the whole dose curve; as a rule, active = well fitted curve in the direction sought with a large enough effect; inconclusive = small, poorly fitted or top-dose-only effect, or effect the other way; inactive = no such curve, though single readings can be large or run the other way.

The AC50 is the concentration at which the activity in the assay is half-maximal.
% is set by controls: 0 for no effect and ±100 for the full control effect.

Sequence of Cytochrome P450 2C19 (Homo sapiens) (P33261 whole entry, looked up): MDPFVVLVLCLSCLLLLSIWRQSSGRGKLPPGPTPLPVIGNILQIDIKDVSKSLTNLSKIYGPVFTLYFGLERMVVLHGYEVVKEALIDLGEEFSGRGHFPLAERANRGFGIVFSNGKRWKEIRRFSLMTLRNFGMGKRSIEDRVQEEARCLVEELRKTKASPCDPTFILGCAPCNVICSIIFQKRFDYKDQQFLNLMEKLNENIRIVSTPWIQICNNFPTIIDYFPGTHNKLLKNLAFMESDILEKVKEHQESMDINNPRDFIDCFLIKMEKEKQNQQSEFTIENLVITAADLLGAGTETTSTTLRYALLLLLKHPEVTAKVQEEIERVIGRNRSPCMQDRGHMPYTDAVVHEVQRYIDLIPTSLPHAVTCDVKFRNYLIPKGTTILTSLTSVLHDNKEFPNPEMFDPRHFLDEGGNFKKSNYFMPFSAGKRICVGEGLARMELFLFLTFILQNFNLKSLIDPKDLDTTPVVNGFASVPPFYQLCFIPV

This test addresses Cytochrome P450 2C19 (Homo sapiens) (UniProt P33261). The test is described as follows: Cytochrome panel assay with activity outcomes. The note with it: recombinant CYP, pro-luciferin dealkylation, luminescence, p450-cyp2c19; series mostly up to 57.1 µM.
`COc1ccccc1NC(=O)COC(=O)c1ccc(S(=O)(=O)NCc2ccco2)cc1`: the AC50 is 5.01 µM (active). For `COc1ccc(-c2nc3cnc(OC)nc3n(Cc3cccc(OC)c3)c2=O)cc1`, the AC50 result is “inactive”. As for `COC(=O)c1cc(/C=C/c2ccccc2)on1`, the AC50 is 35.5 µM (active). The same measure, in the same setting: in the case of `CCC1=NN(C(=O)CCc2ccccc2)C(O)(C(F)(F)F)C1` (configuration not stated) it was 0.224 µM (active); in that of `Nc1cc(=O)nc(SCC(=O)Nc2cccc3ccccc23)n1CCc1ccccc1`, 14.1 µM (active); in that of `CS(=O)(=O)N1CCC[C@@]2(CCN(C(=O)Nc3cccc(C#N)c3)C2)C1`, “inactive”. Turning to `Cc1ccc(S(=O)(=O)Oc2cc(N)c3c(n2)CCC3)cc1`, the AC50 was 1 µM (active). Take `CCCSc1nc(NCc2ccco2)c2c3c(sc2n1)COC(C)(C)C3`: the AC50 is 7.08 µM (active).

Turning to `O=C(NCCN1CCN(Cc2ccccc2)CC1)C1CC(=O)N(C2CCCC2)C1` (configuration not stated), the AC50 entry was “inactive”. As to `CN(Cc1ccco1)c1ncnc2ccc(-c3ccccc3Cl)cc12`, the AC50 was 3.16 µM (active). `Cc1cc(C)cc(NC(=O)N2CCCC2C(=O)Nc2ccc(-n3cnnn3)c(C)c2)c1` (configuration not stated): the AC50 is 0.282 µM (active). Turning to `Nc1nc2n[nH]nc2c(=O)[nH]1`, the activity, negative = inhibition was 32.2% [at 25.6 µM]. Still for that read-out and setting: in the case of `NC(=O)C[C@H](N)C(N)=O` it was -4.71% [at 11.4 µM].

Consider `Cc1ccc2c(CC(=O)OCc3cc(=O)n4c(n3)sc3ccccc34)coc2c1`, for which the AC50 is 7.08 µM (active).

For the molecule `COc1ccc([C@@H](Nc2ncccn2)c2cc3c(cc2O)OCO3)cc1`, the concentration at half-maximal activity (AC50) was 0.316 µM (active). On to `O=C(O)C[C@H]1OCC=C2C[N@@+]3([O-])CC[C@]45c6ccccc6N[C@@H]4[C@@H]1[C@H]2C[C@H]53`, for which the activity, negative = inhibition was 13.9% [at 11.4 µM]. For `CCN1C(=O)[C@H]2[C@H]3[C@H](O)[C@H](O)C/C(=N/O[C@@H](C)c4cc(-c5c(C)cc(C)cc5C)no4)[C@@H]3CC[C@@H]2C1=O`, the activity, negative = inhibition is -26.1% [at 11.4 µM]. Take `C[C@@H]1/C=C\CC(=O)OC[C@H]2O[C@@H](C=C[C@@H]2O)[C@H](C)/C=C\CC(=O)OC1`: the activity, negative = inhibition was -20.4% [at 11.4 µM].

Regarding `CCOC(=O)N/N=C1/C[C@@H](O)[C@@H](O)[C@@H]2[C@@H]3C(=O)N(C4CCCCC4)C(=O)[C@H]3CC[C@H]12`, the activity, negative = inhibition is 9.98% [at 11.4 µM]. Turning to `N#Cc1c(-c2ccccc2)nc2n(c1=O)CCS2`, the AC50 is 15.8 µM (active).

On to `COC(=O)[C@@H]1CC[C@H](C)[C@@H](c2ccc(C)cc2)N1C(=O)c1ccc(/C=N\O[C@@H](C)c2cn([C@H]3COC[C@H]3O)nn2)cc1`, for which the activity, negative = inhibition is -29.4% [at 11.4 µM]. Take `CCN(CC)C(=O)Cn1cnc([N+](=O)[O-])n1`: the AC50 entry is “inactive”.

As for `NNCCc1ccccc1`, the AC50 is 794 nM (active) and 316 nM (active).

On to `COC(=O)[C@@]1(Cc2ccc(OC)cc2)[C@H]2c3cc(C(=O)N4CCCC4)n(Cc4ccc(Cl)c(C(F)(F)F)c4)c3C[C@H]2CN1C(=O)c1ccccc1`, for which the AC50 result is “inactive”. On to `Cc1ccccc1-c1nc(N2CCN(C)CC2)c2ccccc2n1`, for which the AC50 entry is “inactive”. Take `O=C(Nc1cccnc1Cl)C1c2ccccc2Oc2ccccc21`: the AC50 was 0.794 µM (active). Take `CC(C)(C)c1ccc(OC(=O)Nc2ccc(O)c(C(=O)O)c2)cc1`: the activity, negative = inhibition was 41.8% [at 11.4 µM].

As to `N#Cc1c(Cl)cccc1-n1ccnc1`, the half-maximal activity concentration (AC50) was 8.91 µM (active). For the molecule `CC(C)(CNC(=O)c1ccc([N+](=O)[O-])c(Cl)c1)CNC(=O)c1ccc([N+](=O)[O-])c(Cl)c1`, the AC50 was 2.24 µM (active). Consider `COC(=O)Nc1nc2ccc(Sc3ccccc3)cc2[nH]1`, for which the AC50 entry is “inactive”. `CCCCN(CC)S(=O)(=O)c1ccc(C(=O)Nc2nnc(CSC)o2)cc1`: the AC50 entry was “inactive”. In the case of `Cc1onc(-c2c(Cl)cccc2Cl)c1C(=O)N1CCc2ccccc2C1`, the half-maximal activity concentration (AC50) was 2.82 µM (active). Take `CCCCOC(=O)CSCC(=O)Nc1cc(C)on1`: the AC50 was 8.91 µM (active). Turning to `Cc1nc2ccc(S(=O)(=O)NC(CC(C)C)C(=O)O)cc2s1` (configuration not stated), the AC50 result was “inactive”.

For `CCOCC(=O)Nc1cc(C(=O)Nc2ccccc2)ccc1Cl`, the concentration at half-maximal activity (AC50) was 10 µM (active). `Cc1nn(C(=O)c2cccnc2)c(C)c1Sc1ccc(Br)cc1`: the AC50 was 0.631 µM (active). Still for that read-out and setting: in the case of `CNc1oc(-c2cccs2)nc1C#N` it was “inactive”; in that of `CC1CCCN(C/C=C/c2ccccc2[N+](=O)[O-])C1` (configuration not stated), 8.91 µM (active). Turning to `O=C(O)CCC(=O)N1CCc2cc(S(=O)(=O)N3CCCCC3)ccc21`, the AC50 entry was “inactive”. `O=C(c1cc(C(F)(F)F)cc(C(F)(F)F)c1)N1CCC[C@@]2(CCN(Cc3nccs3)C2)C1`: the AC50 entry is “inactive”. In the case of `Cc1cc(C(C)(C)C)c(OCCCN2CCOCC2)c(C(C)(C)C)c1`, the activity, negative = inhibition is -2.67% [at 11.4 µM]. Take `O=S(=O)(O)c1ccc(-c2nnc(-c3ccccn3)nc2-c2ccc(S(=O)(=O)O)o2)o1`: the activity, negative = inhibition is -6.8% [at 11.4 µM].

Take `Cc1ccccc1NC(=O)c1cccc2nc3ccccc3nc12`: the AC50 is 3.55 µM (active). `O=C1C2Sc3[nH]c(=O)sc3C(c3ccccc3)C2C(=O)N1c1ccccc1` (configuration not stated): the half-maximal activity concentration (AC50) was 2.24 µM (active). In the case of `COc1ccc(O[C@H]2C=C[C@@H](c3ccccc3)O[C@@H]2CO/N=C(\C)CCN2CCCc3nc(C)c(C)cc32)cc1`, the AC50 was 0.398 µM (active). For the molecule `Nc1ncnc2c1ncn2[C@@H]1O[C@@H](C(=O)NC2CC2)[C@H](O)[C@@H]1O`, the AC50 result is “inactive”. For `CC(C)=CCC/C(C)=C/CO/N=C1/C[C@@H](O)[C@@H](O)[C@@H]2[C@@H]3C(=O)N(C(C)(C)C)C(=O)[C@H]3CC[C@H]12`, the activity, negative = inhibition was 12.2% [at 11.4 µM]. Regarding `CC(C)CSC[C@@H]1O[C@H](n2cnc3c(N)nccc32)[C@H](O)[C@@H]1O`, the activity, negative = inhibition was 39.2% [at 11.4 µM]. `CN(C)c1ncc2nc(-c3cccs3)c(=O)n(CCc3ccccc3)c2n1`: the AC50 entry is “inactive”. On to `O=C(/C=C/c1ccc2c(c1)OCO2)NCCSCc1cccc(Cl)c1`, for which the AC50 is 3.16 µM (active). Regarding `COC(=O)[C@@]1(Cc2ccc(F)cc2)[C@H]2c3cc(C(=O)N4CCCC4)n(CCc4ccc(O)c(O)c4)c3C[C@H]2CN1C(=O)c1ccccc1`, the AC50 is 15.8 µM (active). On the same count and under the same terms, in the case of `O=C(CCc1ccc(S(=O)(=O)NC2CCCCC2)cc1)N(Cc1ccccc1)Cc1ccccc1` it was 1.41 µM (active); in that of `OC(CCCN1CCCCC1)(c1ccccc1)c1ccccc1`, “inactive”. Consider `COc1cccc(-c2nc(NCc3ccccc3)c3ccccc3n2)c1`, for which the AC50 is 3.98 µM (active).

Turning to `Cn1c(=O)c(-c2cccc(C#N)c2)nc2cnc(Oc3ccccc3)nc21`, the AC50 entry is “inactive”. On the same count and under the same terms, in the case of `Cc1cccc(CNc2ncnc3ccc(-c4ccoc4)cc23)c1` it was 7.94 µM (active); in that of `CCCN1C[C@H](CSC)C[C@H]2c3cccc4[nH]cc(c34)C[C@@H]21`, “inactive”.

Source of the values: PubChem BioAssay AID1851 (National Center for Advancing Translational Sciences (NCATS), 2009).
